Laboratory results reported in the supplement of paper PMC10338343.
± gives the standard deviation.

tested on: MILI (PIWIL2) piRISC loaded with L1MC piRNA (26 nt); experiment: pre-steady-state target cleavage rate (min^-1); guide: L1MC piRNA 5'p-UAACUAAAUACUAUGCAAGCUGUAGG; MIWI and MILI are mouse PIWI proteins and EfPiwi is from a freshwater sponge; tags in brackets are library labels; higher = faster piRNA-guided slicing of the target; settings: auxiliary factor: 500 nM mouse GTSF1
Summary of the method: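 Active affinity-purified piRISC (1 nM) loaded with one synthetic guide was mixed with a transcribed, DNA-blocked target RNA library (0.1 nM), with or without 500 nM GTSF1 partner protein, in HEPES–potassium acetate buffer at 33 °C for 0–8 or 0–960 min. Uncleaved targets were sequenced, normalised to depth and to weakly complementary targets, and pooled across three trials, with k3 capped at 0.0001 min^-1. The pre-steady-state cleavage rate was determined with a burst-and-steady-state fit.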

Sequence	pre-steady-state target cleavage rate
UCCUGGAUGAGCUUGCAUAGUUUUUAGUAA	0.0181 ± 0.0068
UCCUGCUACAGCUUGCAUAGUAAAAAGAAA	0.0111 ± 0.0048
UCCUGGAUGAGCUUGCAUAGUAUAAUGAAA	0.00735 ± 0.0041
UCCUGGAUGUCCUUGCCAUAGUAUUUAGUUA	0.00783 ± 0.0048
UCCUGGAACAGCUUGCAUAGUAUAAAGUAA	0.249 ± 0.063
UCCUGGAUGAGCAUCCAUAGUAUUUAGUUA	0.231 ± 0.059
UCCUGGAUGUGGUUGCAUAGUAUUUAGAAA	0.0521 ± 0.022
UCCUCCUACAGCUACCAUAGUAUUUACAAA	0.0179 ± 0.008
UCCUGGAUGUCGAUGCAUAGUAUAUUGUUA	0.0249 ± 0.008
UCCUGGAUCAGCUUGCAAUAGUAUUUAGUUA	0.00703 ± 0.0039
UCCUGCUACAGCAACCAUAGUAUUUAGUUA	0.305 ± 0.04
UCCUGGAACAGCUUGCAUAGUAUUUACUAA	0.0459 ± 0.013
UCCUGGAUGUCGAAGCAUAGUAUAAUGUUA	0.0052 ± 0.0029
UCCUGCUACAGGAUGCAUAGUAUUUUCAAA	0.0053 ± 0.0038
UCCUGGAUGUGCUUGCAUAGUAUAUAGUUA	0.083 ± 0.014
UCCUGGAUCAGGUUGCAUAGUAUUUACAAA	0.0312 ± 0.011
UCCUGGAUCAGCUUGCAUAGUUAAUAGUAA	0.0192 ± 0.0068
UCCUGGAUGUGCUUGCAAAGUAUUUAGAAA	0.0118 ± 0.0048
UCCUGGAACAGCUUGCAUAUAUUUAGUUA	0.0331 ± 0.0059

Sequence	pre-steady-state target cleavage rate
UCCUCCUACAGCUUGCUAUGUAUUUUCAAA	0.006 ± 0.0037
UCCUGGAUGUCGUUGCAAAGUAUUAAGUUA	0.0094 ± 0.0044
UCCUGGAUGAGCUUGCAUAGUAUUUAGAAA	0.119 ± 0.03
UCCUGGAUGUCGUUGCAUAGUAAUAAGUUA	0.0113 ± 0.004
UCCUGGAUGUCGAUGGAUAGUAUUUUGUUA	0.00767 ± 0.0043
UCCUGGAUGUGCUUGGAUAGUAUUUAGAUA	0.00891 ± 0.0052
UCCUGGAUCAGCUUGCAUAGUAAUUUCAAA	0.042 ± 0.016
UCCUCCAUGAGCUUGCAUAGUAUUUUCAAA	0.0168 ± 0.0069
UCCUGGAUGUCGAUGCAUAGUAUUUUGUUA	0.0682 ± 0.016
UCCUGGAUGUCGUUGCAUAGUAUAUUGUUA	0.0458 ± 0.017
UCCUGGAUGUCCUUGGUUAGUAUUUAGUAA	0.0915 ± 0.022
UCCUGGAACAGGAAGCAUAGUAUUUACAAA	0.061 ± 0.02
UCCUGGAUGAGCUUGCAUAGUAAUUUGUUA	0.0508 ± 0.018
UCCUGGUACAGCUUGCAUAGUUUUUAGAAA	0.0221 ± 0.011
UCCUGGAUCAGCUUGCAUAGAAAUUAGUUA	0.0245 ± 0.0096
UCCUGGAUGUCCUAGCAUAGUAUUUAGAUA	0.0302 ± 0.007
UCCUGGAUGAGCUUGCAUAGUAUUAUCUUA	0.00985 ± 0.0048
UCCUGGAUGUCCUUGCAUAGUAAAAAGUUA	0.0137 ± 0.0059

same assay, conditions: auxiliary factor: none (no GTSF1)

Sequence	pre-steady-state target cleavage rate
UCCUGGAUGUCGAACGUAUGUGUUUAGUUA	< 0.0001
UCCUGGAUGUCGAACGUAUCUAUUUAGUCUA	< 0.0001
UCCUGGAUGUCGAACGUUAGAUUUUAGUUA	< 0.0001
